40 molecules from PubChem BioAssay (Tox21) can be followed below.

“And” between values parts separate entries of the source, which are not always exact repeats. Identical values can stand only once. Results filed as inconclusive are left out. Entries that show only a call come without a potency. The source made the active and inactive calls. Calls come from the whole dose curve.
Potency is the fitted concentration of half-maximal effect.

The assay in a line: qHTS assay for small molecule agonists of the p53 signaling pathway - cell viability (AID 651633). Note: nearly all actives have a fitted effect of over 30% in size. The following applies: p53RE-bla HCT-116 viability, ATP luminescence, 16 h; series mostly up to 83.3 µM. An excerpt:
National Center for Advancing Translational Sciences [NCATS]
NIH Chemical Genomics Center [NCGC]
U.S. Environmental Protection Agency [EPA]
National Institutes of Environmental Health Sciences [NIEHS]
National Toxicology Program [NTP]
U.S. Food and Drug Administration [FDA]
p53, a tumor suppressor protein, is activated following cellular insult, including DNA damage and other cellular stresses. The activation of p53 regulates cell fate by inducing DNA repair, cell cycle arrest, apoptosis, or cellular senescence. The activation of p53, therefore, is a good indicator of DNA damage and other cellular stresses. […] The activation of the reporter gene under culture conditions can be detected by fluorescence intensity. This cell line was used to screen the Tox21 compound library in a 1536-well plate format and to identify agonists that activate the p53 signaling pathway.
Tox21 Assay Protocol Summary:
The p53RE-bla cells were dispensed at 4,000 cells/5 ul/well in 1536-well black wall/clear bottom plates using a Multidrop dispenser. After the assay plates were incubated at a 37 C/5% CO2 incubator for 5 hours, 23 nL of compounds dissolved in DMSO, positive controls or DMSO only was transferred to the assay plate by a pin tool. The plates were incubated at 37 C for 16 hours. After 1 uL of LiveBLAzerTM B/G FRET substrate was added using a Flying Reagent Dispenser, the plates were incubated at room temperature for 2 hours, and fluorescence intensity was measured by an Envision plate reader.
For cell viability readout that measures cytotoxicity, 4 ul/well of CellTiter-Glo reagent was added into the assay plates using a Flying Reagent Dispenser. After 30 min incubation at room temperature, the luminescence intensity in the plates was measured using a ViewLux plate reader.
(In qHTS, concentration-response curves come from the screen itself.)
For `CC(=O)[O-].CC(=O)[O-].O.O.O.[Pb+2]`, the Potency entry is “inactive”. The same measure for `CCCCCCCc1ccc(O)cc1`: “inactive”; for `CC(C)NCC(O)c1ccccc1Cl` (stereo not given): “inactive”; for `CCN1CCC2(CC1)COc1cc3c(cc12)N(C(=O)c1ccc(-c2ccc(-c4nnc(C)o4)cc2C)cc1)CC3`: 56.4 µM (active). The entry for `Oc1cc(Cl)cc(Cl)c1` is “inactive”; for `FC(F)C(F)(F)OCC(Cn1cncn1)c1ccc(Cl)cc1Cl` (stereo not given) it is “inactive”. The same measure for `Cc1cccc(Cc2cnc[nH]2)c1C`: “inactive”; for `O=C(NC(=O)c1ccccc1Cl)Nc1ccc(OC(F)(F)F)cc1`: “inactive”. In the case of `CCN(CC)C(=S)S`, the Potency entry was “inactive”. The figure for `[O]=[Cr](=[O])([OH])[O][Cr](=[O])(=[O])[OH]` is 19.5 µM (active) [middle of 4 runs]. The entry for `C1=CCC=C1` is “inactive”; for `CCOP(=S)(OCC)SC(CCl)N1C(=O)c2ccccc2C1=O` (stereo not given) it is “inactive”.

In the case of `O=C(N[C@@H]1N=C(c2ccccc2F)c2cccc3c2N(CC3)C1=O)c1cc2ccccc2[nH]1`, the Potency entry is “inactive”. For `[Cl][Hg][c]1ccccc1`, the Potency is 1.93 µM (active). The same measure for `CC(=O)C(Cl)C(=O)N(C)C` (stereo not given): “inactive”. In the case of `O=NN(CCO)CCO`, the Potency entry is “inactive”.

As for `O=[N+]([O-])C(Br)Br`, the Potency entry was “inactive”. The same measure for `CCN(CC)CCc1c[nH]c2ccccc12`: “inactive”; for `c1ccc2c(c1)cc1ccc3cccc4ccc2c1c34`: “inactive”. For the molecule `C=CC(=O)[O][Sn]([CH2]CCC)([CH2]CCC)[CH2]CCC`, the Potency was 0.864 µM (active). The same measure for `O=c1[nH]c(Cl)c(Cl)cc1Cl`: “inactive”. The entry for `Cc1ccn2nc(S(=O)(=O)Nc3c(F)cccc3F)nc2n1` is “inactive”. The same measure for `CCCN`: “inactive”; for `[C-]1=CC=CC1.[Cl][Zr+2][Cl].c1cc[cH-]c1`: “inactive”. As for `O=P(Cl)(Cl)Cl`, the Potency result is “inactive”. The entry for `CCC1COC(Cn2cncn2)(c2ccc(Cl)cc2Cl)O1` (stereo not given) is “inactive”; for `Oc1ccc(Cl)c(Cl)c1` it is “inactive”; for `O=[N+]([O-])c1cccc2cccc([N+](=O)[O-])c12` it is “inactive”. The entry for `Cc1nn(-c2cc(NS(C)(=O)=O)c(Cl)cc2Cl)c(=O)n1C(F)F` is “inactive”; for `COc1ccc2[nH]cc(CCN(C(C)C)C(C)C)c2c1` it is “inactive”. The same measure for `O=C1C2(Cl)C3(Cl)C4(Cl)C(Cl)(Cl)C5(Cl)C3(Cl)C1(Cl)C5(Cl)C24Cl` (stereo not given): 37.9 µM (active); for `CCOP(=S)(OCC)Oc1cc(C)nc(N(CC)CC)n1`: “inactive”.

In the case of `COC(=O)c1cc(Oc2ccc(Cl)cc2Cl)ccc1[N+](=O)[O-]`, the Potency entry was “inactive”. The same measure for `ClC1(Cl)C2(Cl)C3(Cl)C4(Cl)C(Cl)(Cl)C5(Cl)C3(Cl)C1(Cl)C5(Cl)C24Cl` (stereo not given): “inactive”; for `ClSC(Cl)(Cl)Cl`: “inactive”.

Turning to `COC(=O)N(OC)c1ccccc1COc1ccn(-c2ccc(Cl)cc2)n1`, the Potency result is “inactive”.

For the molecule `ClC1=C(Cl)[C@]2(Cl)[C@H]3[C@H]([C@@H]4C=C[C@H]3C4)[C@@]1(Cl)C2(Cl)Cl`, the Potency is 30.6 µM (active) and 61.1 µM (active). The same measure for `Nc1c(Cl)c(Cl)c(Cl)c(Cl)c1Cl`: “inactive”. The same measure for `Oc1ccc2[nH]cc(CCCCN3CC=C(c4ccccc4)CC3)c2c1`: “inactive”. On to `CCN(CC)Cc1nccn1-c1ccc([N+](=O)[O-])cc1C(=O)c1ccccc1Cl`, for which the Potency result was “inactive”.
